Test results: ChEMBL document CHEMBL4513216, “Probing the Open Global Health Chemical Diversity Library for Multistage-Active Starting Points for Next-Generation Antimalarials” (ACS Infect Dis, 2020)
About 8,600 (12%) of roughly 69,000 compounds showed an effect of 50% or more. This is one part of a sample in which strong results are shown more often than they occur.

system: Plasmodium berghei; assay: Screen against P. berghei liver stage (PbLuc), transformed with Luciferase, at 10uM; format: functional, HepG2; conditions: tested at 10 uM

Compound	INHIBITION
CC(NC(=O)N1CCNC(=O)CC1)c1ccc(OC(F)F)cc1 (centres undefined)	-18.3%
N#Cc1ncn(CCS(=O)(=O)c2ccccc2)n1	65.4%
CSC(C)C(=O)NCc1ccnc(N2CCN(C)CC2)c1 (centres undefined)	-11.98%
CN(C)c1cc(CNC(=O)Nc2ccc(N3CCCC3)nc2)ccn1	69.7%
CCCn1nccc1-c1nccnc1CC1CCN(C(C)=O)C1 (centres undefined)	7.19%
CCc1ccc(CC(=O)N2CCN(c3nccn3C)CC2)cc1	27%
Cc1cc(C(F)(F)F)nn1CCCNC(=O)C1CCN(S(C)(=O)=O)CC1	0.87%
CSCCCNc1ncnc2cccc(F)c12	56.7%
Cc1nc(NC(=O)c2ccc(-n3ncc(C#N)c3N)cc2)sc1C	50.3%
c1csc(CN2CCCC3(COCCN(c4cnccn4)C3)C2)c1 (centres undefined)	18.3%
CN1C(=O)CCCC12CCCN(Cc1cccs1)C2 (centres undefined)	-2.35%
CC(=O)N1CCC(n2ccc(-c3cnc(NCC(C)C)nc3)n2)CC1	56%
O=C(c1ccc2c(c1)COC2)N1CCN(CCO)CC1	21.5%
O=C(NCCCN1CCOCC1)c1ccc(-n2ccc3ccccc32)s1	29.3%
Cc1ccc(C(=O)NC2CCCN(C)C2)c(=O)[nH]1 (centres undefined)	8.51%
N[C@H]1CCCN(S(=O)(=O)c2ccc(C(=O)NCC(F)F)cc2)C1	66.1%
CCN(CC)C(CNC(=O)c1ccc(S(=O)(=O)NC)cc1)c1ccco1 (centres undefined)	6.12%
OC(CN(Cc1ccccc1)Cc1cscn1)c1cccs1 (centres undefined)	9.72%
CCCC1CCCN(C(=O)CCn2cccn2)CC1 (centres undefined)	30.76%
CCC(CNC(=O)c1ccccc1OC)N1CCc2ccccc2C1 (centres undefined)	63.3%
Cn1ccc2c(C(=O)NCCCS(C)(=O)=O)cccc21	9.16%
Cc1cccc(CN2CCC(n3cc(CCO)nn3)CC2)c1C	53.3%
c1ccc2ncc(CC3CNCCOC3)cc2c1 (centres undefined)	3.48%
CCN(C)C[C@@H]1CN(S(=O)(=O)c2ccc(C#N)cc2)C[C@@H]1CO	58.6%
Cc1cc(-c2cnc(NC3CCCC3)nc2-c2ccoc2C)on1	78.5%
c1cnn(CC2CN(CC3CCCCC3)CCO2)c1 (centres undefined)	-71.2%

Compound	INHIBITION
Cc1cc(C(=O)Nc2ccc3c(ccn3CCN3CCOCC3)c2)on1	12.8%
Cc1cc(C)c2cc(CNCCCN3CCOCC3)c(=O)[nH]c2c1	3.91%
CCc1cccc(N2CCC(NC(=O)c3ccc(=O)[nH]n3)CC2)c1	21.9%
O=C(CN1C[C@@H]2CC[C@H]1CN(Cc1ccccn1)C2)NCc1cccs1	51.1%
Cc1cc2ccccc2n1CCC(=O)N1CCCC(O)(CN(C)C)CC1 (centres undefined)	-60.9%
Cc1nccc(CN2CC[C@@]3(CCCN3Cc3ccccc3)[C@@H](O)C2)n1	39.7%
Cc1ccsc1CN(CCCN(C)C)Cc1ccccn1	2.6%
CC(C)(NCCCOc1ccc(C#N)cc1)c1nccs1	53.8%
Cc1nc(C(=O)N2CC[C@@]3(C[C@H](NS(C)(=O)=O)CCO3)C2)cs1	11.3%
CN1CCOCC12CCN(c1ccc(C#N)cc1)CC2	-15.3%
Cc1cccc(N2CCN(C(=O)NC(C)c3nncn3C)CC2)c1C (centres undefined)	-48.4%
COCCCN(Cc1cnc(-c2ccccn2)nc1)C1CCN(C)CC1	23.9%
O=C(CNC(=O)c1ccc2c(c1)CCC2)NCCNc1ncccn1	-24.3%
O=C(c1ccccc1)N1CCC2(CC1)CNc1c(F)cccc12	60.3%
CN(C)S(=O)(=O)N1C[C@@H]2COC[C@]2(COc2ccccn2)C1	11.5%
O=C(CCC(=O)Nc1nnc(C(F)(F)F)s1)NCC1CCCO1 (centres undefined)	0.207%
O=C(O)c1ccccc1C1CCN(C2CCN(c3ccccc3)CC2)C1 (centres undefined)	35.1%
O=C(N1CCCC1)N1CCn2c(Cn3cccn3)cnc2C1	38.1%
Cc1csc(NC(=O)Cn2nc(C)ccc2=O)n1	37.8%
CCNC(=O)COc1cc(CC)c2c(C)nn(-c3ccc(C)cc3)c2n1	66.1%
CC(C)(C)c1cc(C(=O)N2CCC(c3cnccn3)CC2)[nH]n1	29.9%
Cc1cc(-c2nccs2)nc(C2CCN(Cc3cccs3)CC2)n1	50.8%
Cc1ccc(-c2n[nH]cc2CNCC2CCS(=O)(=O)C2)o1 (centres undefined)	-29.4%
c1cc(CN2CCCC2c2noc(C3CC3)n2)on1 (centres undefined)	37.4%
Cc1c(C(=O)NCCC(C)C)nnn1-c1cccc2c1CCN(C)C2	36.3%
Cc1ccc2nc(-c3nc4c([nH]3)CCCNC4=O)cn2c1	-87.9%

Compound	INHIBITION
COC(=O)c1ccc(CN[C@@H]2COC[C@H]2Cc2cc(C)no2)cc1	0.301%
c1ccc(CN2CC[C@@H]3O[C@@H](COCC4CCOCC4)CC[C@@H]32)nc1	22.7%
CNC(=O)c1ccc(C2CN(Cc3ccc(F)cc3)CCO2)nc1 (centres undefined)	2.55%
Cc1ccc(CNCc2nnc3n2CC(C(F)(F)F)CC3)cc1 (centres undefined)	45.1%
Cc1noc(C)c1CN(C)C(=O)c1ccc(O)nc1	25.1%
CC(C)Oc1cccc(CNC(=O)NC(C)(C(=O)O)c2ccco2)c1 (centres undefined)	14.4%
CC1CCN(C(=O)[C@@H]2C[C@H]3OCC[C@H]3N(Cc3ccoc3)C2)CC1	59%
CC(NC(=O)NCCCn1cncn1)c1ccc(F)cc1 (centres undefined)	-1.7%
OC(c1cccs1)C1CCN(c2ncccn2)CC1 (centres undefined)	48%
CCCn1ccnc1-c1nccn1CCn1cnnc1	50.5%
CCOc1ccc(Cl)c(C(=O)N2CCN(C(=O)OC)CC2)n1	-6.44%
CCCc1noc(C2CCCCN2C(=O)CCc2cnn(C)c2)n1 (centres undefined)	1.56%
COCCN1CCCC(Cc2ccc(N3CCOCC3)nn2)C1 (centres undefined)	-0.902%
c1ccc2nc(N3CCCCC3)c(NCc3nnc4n3CCC4)nc2c1	0.897%
CCc1cnc(N)nc1NCCn1cc(Cl)cn1	30.4%
CC1Cc2ccccc2N1C(=O)Cn1nc(-c2cccs2)cc(N)c1=O (centres undefined)	18.3%
CCN(CC)C(=O)Cn1ccc2cc(NC(=O)C3CC3)ccc21	52.7%
Cc1cccc(-n2ncc(C(=O)NCC3CCS(=O)(=O)C3)c2C)c1 (centres undefined)	-33.9%
Cc1cc2c(=O)n3c(nc2s1)CCN(Cc1c[nH]cn1)CC3	23.2%
Cc1ccccc1N1CCCN(c2ccncn2)CC1	80.7%
COCCC(=O)Nc1ccnc(Oc2ccccc2)c1	-30%
CN(Cc1cn2ccccc2c1C#N)C1CCCN(c2cccnn2)C1 (centres undefined)	59.4%
O=C(C1COc2ccccc2O1)N1Cc2cnn(CCO)c2C1 (centres undefined)	13.7%
Cc1noc(OCc2ccc(C#N)cc2)n1	64.5%
CC(NCCn1cccn1)c1ccc(F)cc1F (centres undefined)	16.8%
CSCC1CCN(C(=O)Cn2ncc(N3CCCCC3)cc2=O)CC1	40.7%

Compound	INHIBITION
Cc1occc1C(=O)N1C[C@@H]2OCCN(c3ncccn3)[C@@H]2C1	11.5%
CN(Cc1cccc(C(N)=O)c1)c1ncc(C(N)=O)cc1Cl	49.1%
Cc1nnc(C[C@@H]2COC[C@H]3CN(C(=O)c4ccco4)C[C@@H]23)o1	2.4%
COc1ccccc1CN(C)Cc1ccnc(C2CCCO2)n1 (centres undefined)	14.755%
Cc1c(C(=O)N2CCN(C)[C@@H]3CS(=O)(=O)C[C@@H]32)[nH]c2ccc(F)cc12	43%
CN(CCc1ccncc1)CC1CCCN1c1cccnn1 (centres undefined)	-69.3%
COCCN1C(=O)CC(c2cccnc2)C12CCN(C(=O)C1CC1)CC2 (centres undefined)	24%
CCC(C)N(Cc1cccnc1)Cc1cc2c(cc1OC)OCO2 (centres undefined)	-19.8%
Cc1ccc(Cl)c(NC(=O)NC2(C)CCOC2)c1 (centres undefined)	24.8%
CCC(C)Nc1ccc(-c2nc(-c3cccc(OC)c3OC)no2)cn1 (centres undefined)	33.9%
Cc1c(NCCO)cccc1OC1CCCC1	-64.6%
O=C(O)c1cc2c(nc1N1CCCC1)CCN(C1CCOCC1)CC2	-15.3%
CO[C@H]1CN(Cc2ccccc2F)C[C@@]12CCCO2	5.56%
Cc1nn(C)c(Cl)c1C1CCCN1C(=O)c1ccoc1C (centres undefined)	-29.1%
CCCN1CCN(C(=O)c2scnc2C)CC1	11.1%
O=C(C1CCCc2[nH]ncc21)N1CCCC1 (centres undefined)	17.4%
CN1CCC(N2CCOC[C@H]2c2nc(C(C)(C)C)c[nH]2)CC1	49.5%
CCOCC1CN(C(=O)c2cccs2)Cc2cnn(CC3CC3)c21 (centres undefined)	14.6%
Cc1nc(C)c(CN2CCOC[C@H](Oc3ccc(S(C)(=O)=O)cc3)C2)s1	26.4%
CCn1ncc(CNC(=O)c2cn(CCC3CCCCN3)nn2)c1C (centres undefined)	83.8%
O=C(NCc1ccco1)[C@@]12CCO[C@@H]1CCN(C1CCC1)C2	29%
Cc1ccccc1CNC(=O)N1CCC(n2cncn2)CC1	4.52%
Cc1ccc(CNC2CCN(CCc3ccncc3)CC2)cc1C	15.1%
Cc1nc2c(c(=O)n1C)CCN(Cc1cc3cc[nH]c3cn1)CC2	19.8%
CNC(=O)C1CCN(c2nc3nc[nH]c(=O)c3s2)CC1	24.7%
CN(C)c1cc(C2CCCN(C(=O)Cn3cc(Cl)cn3)C2)ccn1 (centres undefined)	2.71%
